Experimental data taken from ChEMBL document CHEMBL3988442, “University of Dundee, Small-Polar-MMV Screening Library” (2021).
Hit rate of the full screen: of about 48,000 compounds, about 13,000 (27%) showed an effect of 50% or more. Some of the results follow.

Tested on: Wolbachia pipientis
Assay: Anti-Wolbachia Cell-Based Screen
Type: functional
Parameters: scale not given: in the data most compounds retested in dose-response had high values
Conditions: 5 µM

**Q.** How did the “Percent Effect” value turn out when `CC(C)NC(=O)c1ccc2c(c1)nc1n2CCN(c2ccccc2)C1` was run?
**A.** 20.1%

**Q.** With `CC(C)N1[C@H](Cn2cccn2)C[C@@H]2CN(C3CCOCC3)CC[C@@H]21.O=C(O)C(F)(F)F.O=C(O)C(F)(F)F.O=C(O)C(F)(F)F` as the compound, how does the “Percent Effect” value read?
**A.** 7.148%

**Q.** For `CSCC(C)(O)CNC(=O)c1ccc(F)cc1Br` (configuration not stated), which “Percent Effect” value is on record?
**A.** -10.01%

**Q.** Which “Percent Effect” value does the source give for `CC(C)(C)n1ncc2c(=O)[nH]c(N3CCC4(CCCCC4)C3)nc21` here?
**A.** -1.553%

**Q.** For `O=C(O)C(F)(F)F.O=C(O)C(F)(F)F.c1cncc(C2COC3(CCN(CC4CCOCC4)CC3)C2)c1` (configuration not stated), which “Percent Effect” value is on record?
**A.** 107.8%

**Q.** How did the “Percent Effect” value turn out when `Cn1cnc2ccc(NC(=O)CCCn3cccn3)cc2c1=O` was run?
**A.** 106.9%

**Q.** `COc1cc(-c2nc3c([nH]2)CCCNC3=O)ccc1O` was tested. Which “Percent Effect” value did it give?
**A.** 101.7%

**Q.** How did the “Percent Effect” value turn out when `O=C(NC1CCN(C2CC2)CC1)c1[nH]nc(C2CC2)c1Cl` was run?
**A.** 0.5841%

**Q.** `CN(CCn1cccn1)S(=O)(=O)c1cccc(Cl)c1C#N` was tested. Which “Percent Effect” value did it give?
**A.** -13.18%

**Q.** For `O=C(c1ccc(Cl)cn1)N1CCC(COCc2ccccc2)C1` (configuration not stated), which “Percent Effect” value is on record?
**A.** 7.677%

**Q.** `CC(C)C1CN(C(=O)Nc2cnn(CC(F)F)c2)CCO1` (configuration not stated) was tested. Which “Percent Effect” value did it give?
**A.** 14.22%

**Q.** With `NC(=O)Nc1cc(F)ccc1SCC(F)F` as the compound, how does the “Percent Effect” value read?
**A.** -8.756%

**Q.** How did the “Percent Effect” value turn out when `CCNC(=O)N1CC(c2nc(Cc3ccccc3)no2)C1` was run?
**A.** -5.949%

**Q.** Which “Percent Effect” value does the source give for `O=C(CCC1CCN(C(=O)c2cc[nH]c2)CC1)NCc1cccc(Cl)c1` here?
**A.** 14.78%

**Q.** `Cc1ccc(C)c2c(O)cc(CNCc3ccc(S(N)(=O)=O)cc3)nc12` was tested. Which “Percent Effect” value did it give?
**A.** -3.225%

**Q.** Which “Percent Effect” value does the source give for `O=C(NCCCN1CCOCC1)Nc1cnc2cc(Cl)ccc2c1O` here?
**A.** -16.9%

**Q.** `COc1cccc(NC(=O)NCC(C)(O)CCSC)c1OC` (configuration not stated) was tested. Which “Percent Effect” value did it give?
**A.** -0.9088%

**Q.** `Cc1noc(C)c1C(=O)N(C)C(C)c1ccc(S(C)(=O)=O)cc1` (configuration not stated) was tested. Which “Percent Effect” value did it give?
**A.** -13.22%

**Q.** How did the “Percent Effect” value turn out when `Cc1nc2ccccc2n1Cc1cc(C(=O)NC2CCOC2)no1` (configuration not stated) was run?
**A.** 107.5%

**Q.** Which “Percent Effect” value does the source give for `CC(C)c1ncc2c(n1)CN(Cc1nc3c(F)cccc3[nH]1)CC2` here?
**A.** -0.8884%

**Q.** With `CC(C)N(C)Cc1nnc2n1CCCN(S(=O)(=O)C1CC1)C2.O=C(O)C(F)(F)F` as the compound, how does the “Percent Effect” value read?
**A.** -4.148%

**Q.** For `O=C1[C@H]2CC[C@H](CN(C3CCOCC3)C2)N1Cc1cscn1`, which “Percent Effect” value is on record?
**A.** -44.85%

**Q.** How did the “Percent Effect” value turn out when `COCCNc1ccc(CNC(=O)Nc2cn[nH]c2)cc1` was run?
**A.** -8.085%

**Q.** How did the “Percent Effect” value turn out when `Cl.Cl.O[C@@H]1C[C@@](CNCc2cccc(Cl)c2)(COc2cnccn2)C[C@@H]1O` was run?
**A.** -20.67%

**Q.** How did the “Percent Effect” value turn out when `Cc1c(Br)cccc1NC(=O)N(C)CCO` was run?
**A.** -1.587%

**Q.** For `CN(Cc1ccncc1)C(=O)c1ccc2c(c1O)OC(C)(C)C2`, which “Percent Effect” value is on record?
**A.** -3.741%

**Q.** With `Cc1ccccc1C(=O)N1CCC2(CCCN2CCN(C)C)CC1.O=C(O)C(F)(F)F.O=C(O)C(F)(F)F` as the compound, how does the “Percent Effect” value read?
**A.** 100.3%

**Q.** How did the “Percent Effect” value turn out when `O=S(=O)(CCN1CCOC(Cn2cccn2)C1)C(F)(F)F` (configuration not stated) was run?
**A.** 8.008%

**Q.** Which “Percent Effect” value does the source give for `O=C1COc2ccccc2N1CCCn1cnnn1` here?
**A.** -11.05%

**Q.** `Nc1nc2c(c(N3CCC(CCn4cccn4)CC3)n1)CCNCC2` was tested. Which “Percent Effect” value did it give?
**A.** 1.454%

**Q.** Which “Percent Effect” value does the source give for `Cc1ncc(C(=O)NCCNc2ncnc3sccc23)s1` here?
**A.** -47.31%

**Q.** For `O=C(NCc1cccc(N2CC=CC2)c1)NC1CC1`, which “Percent Effect” value is on record?
**A.** 1.832%

**Q.** `CC(NCCCC#N)c1ccc(-c2cccnc2)cc1` (configuration not stated) was tested. Which “Percent Effect” value did it give?
**A.** -3.574%

**Q.** With `COCCN1C[C@H]2CCN(C(C)=O)CC[C@H]2S1(=O)=O` as the compound, how does the “Percent Effect” value read?
**A.** -12.61%

**Q.** How did the “Percent Effect” value turn out when `COc1ccc(CN2CCC3(CCN(c4cccnc4)C3=O)C2)cc1.O=C(O)C(F)(F)F.O=C(O)C(F)(F)F` (configuration not stated) was run?
**A.** -2.008%

**Q.** `Cc1ccc(F)c2c1CCCN2C(=O)Cc1c(C)nn(C)c1C` was tested. Which “Percent Effect” value did it give?
**A.** -7.331%

**Q.** With `CCc1cccc(N2CCC(NC(=O)c3cc[nH]n3)CC2)c1` as the compound, how does the “Percent Effect” value read?
**A.** 15.39%

**Q.** How did the “Percent Effect” value turn out when `C[C@H](NS(C)(=O)=O)C(=O)NCc1cc(-c2ccco2)n(CC(F)(F)F)n1` was run?
**A.** 97.84%

**Q.** With `c1cncc(-c2ccnn2CN2CCC3(CC2)OCCO3)c1` as the compound, how does the “Percent Effect” value read?
**A.** -11.32%

**Q.** Which “Percent Effect” value does the source give for `CC(C1CCN(Cc2cnn(C)c2C2CC2)CC1)N(C)C` (configuration not stated) here?
**A.** -2.941%

**Q.** `Cc1nc(CN2C(=O)CC[C@@H]3[C@H]2CCN3C(=O)c2ccc[nH]2)cs1` was tested. Which “Percent Effect” value did it give?
**A.** -9.626%

**Q.** How did the “Percent Effect” value turn out when `CC(=O)N1N=C(c2ccccc2)OC1C(=O)N(C)CCc1ccccc1` (configuration not stated) was run?
**A.** 94.62%

**Q.** With `Cc1c[nH]nc1C1CCCCN1C(=O)CNS(C)(=O)=O` (configuration not stated) as the compound, how does the “Percent Effect” value read?
**A.** 91.22%

**Q.** How did the “Percent Effect” value turn out when `COc1ccc(-c2nnc(CNCCn3cc(C)cn3)o2)cc1` was run?
**A.** 93.96%

**Q.** Which “Percent Effect” value does the source give for `Cc1csc2ncc(-c3ccnc(N4CCCC[C@@H]4CO)n3)c(=O)n12` here?
**A.** 6.094%

**Q.** For `Cn1cc(N2CCCC(Nc3ccc4c(c3)CCC(=O)N4)C2=O)cn1` (configuration not stated), which “Percent Effect” value is on record?
**A.** -0.6283%

**Q.** `CN(Cc1cccnc1)CC1CN(C(N)=O)Cc2nccn2C1` (configuration not stated) was tested. Which “Percent Effect” value did it give?
**A.** -13.65%

**Q.** With `Cc1nn(C)c(C)c1CCC(=O)NCc1cccnc1OC1CCCC1` as the compound, how does the “Percent Effect” value read?
**A.** 8.443%

**Q.** `COc1ccc(F)c(CN2CCCC3(CCN(S(C)(=O)=O)C3)C2)c1` (configuration not stated) was tested. Which “Percent Effect” value did it give?
**A.** -4.467%

**Q.** For `CN1CCC(c2ncc3c(n2)CCN(C(=O)CC2C=CCC2)C3)CC1` (configuration not stated), which “Percent Effect” value is on record?
**A.** -2.125%

**Q.** With `CN(Cc1ccsc1)C(=O)c1nc(N2CCCC2)ncc1Cl` as the compound, how does the “Percent Effect” value read?
**A.** -53.64%

**Q.** For `CS(=O)(=O)N1CCC2(CCCN(c3ncc(F)cn3)C2)C1` (configuration not stated), which “Percent Effect” value is on record?
**A.** 6.577%

**Q.** With `NC(=O)CN1CCCC(C(=O)N2CCC(O)(Cc3ccccc3)CC2)C1` (configuration not stated) as the compound, how does the “Percent Effect” value read?
**A.** 12.2%

**Q.** `Clc1ccc(N2CCN(CCCN3CCCCC3)CC2)nc1` was tested. Which “Percent Effect” value did it give?
**A.** -9.016%

**Q.** How did the “Percent Effect” value turn out when `CCOC(=O)N1CCC(OC)c2ccccc2N(C)C(=O)C1` (configuration not stated) was run?
**A.** 82.02%

**Q.** For `Cc1nnc2n1CCN(C(=O)c1cc3cc(F)ccc3[nH]1)C2`, which “Percent Effect” value is on record?
**A.** 87.27%

**Q.** Which “Percent Effect” value does the source give for `CCc1ncc(C(=O)N(CCOC)Cc2nccs2)cn1` here?
**A.** -17.92%

**Q.** For `O=C(CNC(=O)c1c(F)cccc1Cl)Nc1ccc(F)cn1`, which “Percent Effect” value is on record?
**A.** -31.04%

**Q.** How did the “Percent Effect” value turn out when `COc1nc(C)c(C(=O)N2CCC(C(O)Cc3ccccc3)CC2)s1` (configuration not stated) was run?
**A.** 114.7%

**Q.** With `CN(C)Cc1cnc(CC2CCN(CCc3ccccc3)CC2)cn1` as the compound, how does the “Percent Effect” value read?
**A.** 90.66%

**Q.** `Cn1cc(CN2C[C@@H]3COC[C@]3(CNC(=O)c3ccsc3)C2)cn1.O=C(O)C(F)(F)F` was tested. Which “Percent Effect” value did it give?
**A.** -12.06%

**Q.** With `COc1ccc2c(c1)C1(CCN(Cc3ccccn3)CC1)N(C)CC2.O=C(O)C(F)(F)F.O=C(O)C(F)(F)F` as the compound, how does the “Percent Effect” value read?
**A.** -3.791%

**Q.** How did the “Percent Effect” value turn out when `CC(C)C(O)C(=O)N1CCC2(CC1)c1nc[nH]c1CCN2S(C)(=O)=O` (configuration not stated) was run?
**A.** -6.881%

**Q.** How did the “Percent Effect” value turn out when `CNc1ncc(-c2ccc(NC(=O)[C@@H]3CCCCN3)cc2)cn1` was run?
**A.** 112.9%

**Q.** Which “Percent Effect” value does the source give for `CNc1cncc(C2CCCN2C(=O)c2ccc3oc(=O)n(C)c3c2)n1` (configuration not stated) here?
**A.** -20.51%

**Q.** Which “Percent Effect” value does the source give for `CCN(CC)C(=O)CN1CCCC1c1nc(C)c2c(n1)N(C)C(=O)CC2` (configuration not stated) here?
**A.** 125.7%

**Q.** How did the “Percent Effect” value turn out when `Cc1noc(C)c1C1CCCN1C(=O)CN1C(=O)OC(C)(C)C1=O` (configuration not stated) was run?
**A.** 87.43%

**Q.** With `Cc1csc(C(C#N)C(=O)NCc2ccccc2)n1` (configuration not stated) as the compound, how does the “Percent Effect” value read?
**A.** 0.1394%

**Q.** Which “Percent Effect” value does the source give for `CC1(c2cc[nH]n2)CCN(C(=O)c2ccc(Cl)cc2)CC1` here?
**A.** 120.3%

**Q.** With `CCc1nccc(CN2CCC(CNC(=O)[C@H]3CC[C@H](C)CC3)C2)n1` (some centres not stated) as the compound, how does the “Percent Effect” value read?
**A.** -6.322%

**Q.** For `O=C(c1cccc(=O)[nH]1)N(Cc1ccsc1)CC1CCCO1` (configuration not stated), which “Percent Effect” value is on record?
**A.** -26.62%

**Q.** For `CC(C(=O)N1CCCC1)n1nc(-c2cccs2)cc(N)c1=O` (configuration not stated), which “Percent Effect” value is on record?
**A.** 96.9%
